Measurements published in PubChem BioAssay (NCI).
About 83,000 compounds went through this panel and 20% of them were active in at least one assay; those are over-represented in the sample as a whole.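 Single-concentration screen, 48 h exposure, 96-well plates. Endpoint: percent growth. Below 10 = active.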 The source made the active and inactive calls.

Legend:
Assay in all cases: NCI-60 one-dose screen, 48 h (100 = growth as untreated, 0 = no growth, -100 = all killed)
Settings in all cases: 10 µM unless noted
RPMI-8226 leukemia = tested on: RPMI-8226 leukemia
OVCAR-8 ovarian = tested on: OVCAR-8 ovarian
OVCAR-5 ovarian = tested on: OVCAR-5 ovarian
OVCAR-4 ovarian = tested on: OVCAR-4 ovarian
SK-OV-3 ovarian = tested on: SK-OV-3 ovarian
IGROV1 ovarian = tested on: IGROV1 ovarian
OVCAR-3 ovarian = tested on: OVCAR-3 ovarian
HS 578T breast = tested on: HS 578T breast
NCI/ADR-RES ovarian = tested on: NCI/ADR-RES ovarian
T-47D breast = tested on: T-47D breast

Measured: growth

C/C(=C\CCc1ccsc1)CC/C=C(\C)CCCN1CCN(CCO)CC1
active: RPMI-8226 leukemia -18.9%
inactive: OVCAR-8 ovarian 59.3% | OVCAR-5 ovarian 71.8% | OVCAR-4 ovarian 41.9% | SK-OV-3 ovarian 77.4% | IGROV1 ovarian 52.8% | OVCAR-3 ovarian 64.6% | HS 578T breast 49.5% | NCI/ADR-RES ovarian 56.3% | T-47D breast 36.2%

O=C(Nc1ccc(Cl)cc1Cl)Nc1ccc(-c2cccnc2)cc1N1CCC(CO)CC1
active: RPMI-8226 leukemia 9.15% | SK-OV-3 ovarian 4.28%
inactive: OVCAR-8 ovarian 32.8% | OVCAR-5 ovarian 48.5% | OVCAR-4 ovarian 53.2% | IGROV1 ovarian 34.8% | OVCAR-3 ovarian 24.9% | HS 578T breast 36.4% | NCI/ADR-RES ovarian 30.7% | T-47D breast 17.5%

CCOC(=O)/C(=C/c1ccccc1)C(=O)c1ccccc1
inactive: OVCAR-8 ovarian 65.3% | OVCAR-5 ovarian 97.3% | OVCAR-4 ovarian 81.8% | SK-OV-3 ovarian 92.6% | IGROV1 ovarian 65.8% | OVCAR-3 ovarian 63.5% | HS 578T breast 88% | NCI/ADR-RES ovarian 65.3% | T-47D breast 73.6%
active: RPMI-8226 leukemia 3.77%

COc1ccc(-c2csc(NC(=O)c3cc(O)c(O)c(O)c3)n2)cc1
inactive: RPMI-8226 leukemia 41.1% | OVCAR-8 ovarian 57.6% | OVCAR-5 ovarian 86.1% | OVCAR-4 ovarian 58.6% | SK-OV-3 ovarian 77.5% | IGROV1 ovarian 46.4% | OVCAR-3 ovarian 72.6% | HS 578T breast 101% | NCI/ADR-RES ovarian 62.2% | T-47D breast 44.7%

NNC(=O)C1CC2c3ccccc3C1c1ccccc12 (stereo not given)
inactive: RPMI-8226 leukemia 90.1% | OVCAR-8 ovarian 102% | OVCAR-5 ovarian 99.4% | OVCAR-4 ovarian 106% | SK-OV-3 ovarian 112% | IGROV1 ovarian 110% | OVCAR-3 ovarian 102% | HS 578T breast 102% | NCI/ADR-RES ovarian 103% | T-47D breast 112%

Cc1cc([N+](=O)[O-])c(C)cc1C(=O)O
inactive: RPMI-8226 leukemia 115% | OVCAR-8 ovarian 103% | OVCAR-5 ovarian 93.7% | OVCAR-4 ovarian 111% | SK-OV-3 ovarian 99.2% | IGROV1 ovarian 110% | OVCAR-3 ovarian 106% | HS 578T breast 107% | NCI/ADR-RES ovarian 103% | T-47D breast 83.5%

Cc1scc2c1N(C(=O)CN1CCN(C)CC1)c1ccccc1NC2=O
inactive: RPMI-8226 leukemia 113% | OVCAR-8 ovarian 102% | OVCAR-5 ovarian 118% | OVCAR-4 ovarian 101% | SK-OV-3 ovarian 105% | IGROV1 ovarian 108% | OVCAR-3 ovarian 108% | HS 578T breast 112% | NCI/ADR-RES ovarian 108% | T-47D breast 102%

O=C(C(=O)N1CCOCC1)c1ccc(OC2OC(CO)C(O)C(O)C2O)cc1 (stereo not given)
inactive: RPMI-8226 leukemia 111% | OVCAR-8 ovarian 100% | OVCAR-5 ovarian 98.2% | OVCAR-4 ovarian 116% | SK-OV-3 ovarian 100% | IGROV1 ovarian 117% | OVCAR-3 ovarian 110% | HS 578T breast 125% | NCI/ADR-RES ovarian 113% | T-47D breast 96%

O=C(c1nn(-c2ccc(Cl)cc2)cc1O)n1nc(C(F)(F)F)cc1-c1ccccc1
active: RPMI-8226 leukemia -10.4% | OVCAR-3 ovarian -1.65%
inactive: OVCAR-8 ovarian 22.9% | OVCAR-5 ovarian 58.7% | OVCAR-4 ovarian 29.2% | SK-OV-3 ovarian 23.2% | IGROV1 ovarian 34.9% | HS 578T breast 15.8% | NCI/ADR-RES ovarian 19.4% | T-47D breast 44.9%

CCN(CC)CCNc1ccc(Cl)cc1Cl
inactive: RPMI-8226 leukemia 109% | OVCAR-8 ovarian 98.2% | OVCAR-5 ovarian 124% | OVCAR-4 ovarian 117% | SK-OV-3 ovarian 92.5% | IGROV1 ovarian 110% | OVCAR-3 ovarian 109% | HS 578T breast 108% | NCI/ADR-RES ovarian 103% | T-47D breast 98.6%

c1ccc(N2CCN(c3nncc4ccccc34)CC2)nc1
inactive: RPMI-8226 leukemia 107% | OVCAR-8 ovarian 97.8% | OVCAR-5 ovarian 105% | OVCAR-4 ovarian 109% | SK-OV-3 ovarian 104% | IGROV1 ovarian 116% | OVCAR-3 ovarian 99.9% | HS 578T breast 109% | NCI/ADR-RES ovarian 109% | T-47D breast 101%

COc1ccc(OC)c(NC(=O)c2cc3oc4ccccc4c3cc2O)c1
inactive: RPMI-8226 leukemia 53.4% | OVCAR-8 ovarian 86.7% | OVCAR-5 ovarian 103% | OVCAR-4 ovarian 91.4% | SK-OV-3 ovarian 81.1% | IGROV1 ovarian 56.1% | OVCAR-3 ovarian 137% | HS 578T breast 84.6% | NCI/ADR-RES ovarian 88.6% | T-47D breast 74.4%

N#Cc1cnc2cc(OC[C@H](O)CO)c(NC(=O)CC3CSSC3)cc2c1Nc1ccc(OCc2cccc(F)c2)c(Cl)c1
inactive: NCI/ADR-RES ovarian 87.8%
active: RPMI-8226 leukemia -68.9% | OVCAR-8 ovarian -54.6% | OVCAR-5 ovarian -47.8% | OVCAR-4 ovarian -62.9% | SK-OV-3 ovarian -87.5% | IGROV1 ovarian -41.8% | OVCAR-3 ovarian -89.2% | HS 578T breast -44.7% | T-47D breast -61.1%

COC(=O)[C@]12CC[C@@H](C)[C@H](C)[C@@H]1C1=CC[C@@H]3[C@@]4(C)C[C@@H](OC(=O)c5ccco5)[C@H](O)[C@@](C)(CO)[C@@H]4[C@H](O)C[C@@]3(C)[C@]1(C)CC2
active: RPMI-8226 leukemia -64.7% | OVCAR-8 ovarian -76.1% | OVCAR-5 ovarian -85.3% | OVCAR-4 ovarian -67.9% | SK-OV-3 ovarian -97.2% | IGROV1 ovarian -65% | OVCAR-3 ovarian -93.8% | HS 578T breast -39.9% | NCI/ADR-RES ovarian -80.6% | T-47D breast -68.3%

COc1cc(/C=C2\CCC/C(=C\c3ccc(OCC4CO4)c(OC)c3)C2=O)ccc1OCC1CO1 (stereo not given)
active: RPMI-8226 leukemia -2.29% | OVCAR-8 ovarian 0.499% | IGROV1 ovarian -12.6% | OVCAR-3 ovarian -22.8%
inactive: OVCAR-5 ovarian 86% | OVCAR-4 ovarian 47.1% | SK-OV-3 ovarian 20.1% | HS 578T breast 23.4% | NCI/ADR-RES ovarian 56.8% | T-47D breast 46.3%

O=C1/C(=C/c2ccc([N+](=O)[O-])o2)Oc2ccc(Br)cc21
active: OVCAR-8 ovarian 6.99% | OVCAR-4 ovarian 5.15% | IGROV1 ovarian -17.9% | OVCAR-3 ovarian -43.1%
inactive: RPMI-8226 leukemia 84.2% | OVCAR-5 ovarian 105% | SK-OV-3 ovarian 92.1% | HS 578T breast 106% | NCI/ADR-RES ovarian 98.3% | T-47D breast 58%

CCCCCCOc1ccc(/C=N/NC(N)=S)cc1
active: RPMI-8226 leukemia 7.2%
inactive: OVCAR-8 ovarian 70.6% | OVCAR-5 ovarian 84.5% | OVCAR-4 ovarian 26.5% | SK-OV-3 ovarian 90.6% | IGROV1 ovarian 13.9% | OVCAR-3 ovarian 28.5% | HS 578T breast 61.8% | NCI/ADR-RES ovarian 58.5% | T-47D breast 24%

COc1cc(Oc2cc(-c3cccnc3)ccc2NC(=O)Nc2ccc(F)cc2F)cc(OC)c1OC
inactive: RPMI-8226 leukemia 93.6% | OVCAR-8 ovarian 92.8% | OVCAR-5 ovarian 117% | OVCAR-4 ovarian 113% | SK-OV-3 ovarian 89.1% | IGROV1 ovarian 116% | OVCAR-3 ovarian 102% | HS 578T breast 99.9% | NCI/ADR-RES ovarian 95.2% | T-47D breast 71.5%

COc1ccc2[nH]cc(/C=C3/C(=O)Nc4ccc(Cl)cc43)c2c1
inactive: RPMI-8226 leukemia 54% | OVCAR-8 ovarian 52% | OVCAR-5 ovarian 78.1% | OVCAR-4 ovarian 51.5% | SK-OV-3 ovarian 22.5% | IGROV1 ovarian 54.4% | OVCAR-3 ovarian 18.1% | HS 578T breast 31.9% | NCI/ADR-RES ovarian 49.6% | T-47D breast 61.9%

O=C(/C(=N/O)S(=O)(=O)c1ccccc1)c1cccs1
inactive: RPMI-8226 leukemia 101% | OVCAR-8 ovarian 104% | OVCAR-5 ovarian 118% | OVCAR-4 ovarian 113% | SK-OV-3 ovarian 94% | IGROV1 ovarian 109% | OVCAR-3 ovarian 109% | HS 578T breast 118% | NCI/ADR-RES ovarian 97.3% | T-47D breast 93.2%

N#Cc1c(N)[nH]c(S)c1C#N
inactive: RPMI-8226 leukemia 107% | OVCAR-8 ovarian 101% | OVCAR-5 ovarian 99.7% | OVCAR-4 ovarian 109% | SK-OV-3 ovarian 100% | IGROV1 ovarian 107% | OVCAR-3 ovarian 120% | HS 578T breast 104% | NCI/ADR-RES ovarian 116% | T-47D breast 89.3%

CCCn1cnc2c1c(=O)n(CCCCC(C)=O)c(=O)n2C
inactive: RPMI-8226 leukemia 101% | OVCAR-8 ovarian 98.3% | OVCAR-5 ovarian 110% | OVCAR-4 ovarian 97.1% | SK-OV-3 ovarian 95.1% | IGROV1 ovarian 97.6% | OVCAR-3 ovarian 115% | HS 578T breast 104% | NCI/ADR-RES ovarian 108% | T-47D breast 99%

O=C(Nc1ccc(C2=NCCCN2)cc1)Nc1ccc(C2=NCCCN2)cc1
inactive: RPMI-8226 leukemia 53.2% | OVCAR-8 ovarian 89% | OVCAR-5 ovarian 101% | OVCAR-4 ovarian 64% | SK-OV-3 ovarian 110% | IGROV1 ovarian 110% | OVCAR-3 ovarian 99.4% | HS 578T breast 79.5% | NCI/ADR-RES ovarian 94.4% | T-47D breast 73.6%

ClC1C2CC(c3ccccc32)C1Cl (stereo not given)
inactive: RPMI-8226 leukemia 97.6% | OVCAR-8 ovarian 113% | OVCAR-5 ovarian 102% | OVCAR-4 ovarian 112% | SK-OV-3 ovarian 115% | IGROV1 ovarian 118% | OVCAR-3 ovarian 113% | HS 578T breast 113% | NCI/ADR-RES ovarian 106% | T-47D breast 103%

CCN1C(=O)c2ccc3c4c(ccc(c24)C1=O)C(=O)N(CCCNCc1ccccc1OC)C3=O
active: RPMI-8226 leukemia -23% | OVCAR-8 ovarian -22.9% | OVCAR-5 ovarian -90.6% | OVCAR-4 ovarian -60.3% | IGROV1 ovarian -63% | OVCAR-3 ovarian -20.1% | HS 578T breast -31.2% | NCI/ADR-RES ovarian 4.44% | T-47D breast -50.5%
inactive: SK-OV-3 ovarian 11.1%

O=C1/C(=C/c2ccc([N+](=O)[O-])o2)Oc2ccc(Cl)cc21
inactive: OVCAR-5 ovarian 46.1% | SK-OV-3 ovarian 85.6% | HS 578T breast 68.7% | NCI/ADR-RES ovarian 56.1%
active: RPMI-8226 leukemia -11.3% | OVCAR-8 ovarian -14.9% | OVCAR-4 ovarian -48% | IGROV1 ovarian -53.6% | OVCAR-3 ovarian -74.5% | T-47D breast -28.9%

O=C(CN1CCCCC1)Sc1nnc2sc3ccccc3n12
inactive: RPMI-8226 leukemia 108% | OVCAR-8 ovarian 98.8% | OVCAR-5 ovarian 144% | OVCAR-4 ovarian 105% | SK-OV-3 ovarian 89.5% | IGROV1 ovarian 121% | OVCAR-3 ovarian 111% | HS 578T breast 110% | NCI/ADR-RES ovarian 100% | T-47D breast 92.2%
